Bioassay records (PubChem)
Most compounds without a hit are left out; they make up all but 15% or so of the library.
HCV inhibitor = qHTS Assay for Inhibitors of Hepatitis C Virus (HCV); Huh7.5.1 HCVcc-Cre infection, luciferase reporter, 44 h; 340,000 compounds, 3.4% hits; Potency, µM (titrated, usually from 41.8 µM), hits mostly inhibitors
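Cells seeded at 1,000/well and cultured 4 h, then compounds added followed by HCVcc-Cre virus (~0.5 moi). After 44 h further culture, luciferase substrate was added, plates held 15 min at room temperature, and luminescence read for 15 sec.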
Pf growth 48h = Primary qHTS for delayed death inhibitors of the malarial parasite plastid, 48 hour incubation | P. falciparum luciferase growth in erythrocytes, 48 h | Potency, µM (series often up to 28.7 µM), most hits filed as inhibitors | 310,000 compounds, 5.9% hits
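Cell-based growth assay: transgenic P. falciparum expressing firefly luciferase, cultured in red cells within RPMI 1640 containing 0.5% w/v Albumax, 24 mM bicarbonate and gentamycin. A drop in luciferase activity indicates inhibition.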
SARS PLP yeast = qHTS of Yeast-based Assay for SARS-CoV PLP; AID 485353, 2010; 330,000 compounds, 0.19% hits; S. cerevisiae expressing SARS-CoV PLpro, growth rescue; Potency, µM (titrated, usually from 32.9 µM), actives largely listed as activators; calls by dose curve; note: nearly all actives have a fitted effect of over 55% in size
Sm TGR block = qHTS Assay for the Inhibitors of Schistosoma Mansoni Peroxiredoxins. Schistosoma mansoni thioredoxin glutathione reductase (TGR), Q962Y6. purified TGR, DTNB reduction, TNB absorbance 405 nm. Potency, µM (series often up to 114 µM), most hits filed as inhibitors. 360,000 compounds, 3% hits. AID 485364, 2010; note: nearly all actives have a fitted effect of over 60% in size
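TGR 20 nM + NADPH 100 uM (dispensed conc.), cpd preinc 15 min RT; start with NADPH (500 uM addition) then DTNB (15 mM addition). Kinetic TNB absorbance, 405 nm filter. Four-parameter Hill fit across titration.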
Pf growth 96h = Primary qHTS for delayed death inhibitors of the malarial parasite plastid, 96 hour incubation | P. falciparum luciferase reporter growth, 96 h | Potency, µM (top dose mostly 28.7 µM), most hits filed as inhibitors | 320,000 compounds, 6.9% hits
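Infected RBCs, 2% Hct / 0.05% parasitemia final; luciferase-reporter P. falciparum; cpd 96 h, 37 C, 5% CO2; luciferase detection reagent; luminescence.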
HCMV inh = qHTS Assay for inhibitors of the human cytomegalovirus (HCMV); HFF cells, HCMV-luciferase reporter, 72 h; stronger effect = lower value; activity change, negative = inhibition, % at 57.5 µM; 410,000 compounds, 4.5% hits; in the data active = activity change below about -60%; inconclusive = no clear call, values can overlap the other calls; inactive = above about -39%
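Human foreskin fibroblasts infected with luciferase-reporter HCMV at MOI 1 PFU/cell, compounds at two doses. Luciferase measured 72 h post infection; normalized to buffer-only basal and Salinomycin (10uM) controls.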
Numbers stand for hits; n = inactive; u = inconclusive; x = no result shown; ! = not confirmed by another sample. Unless noted, calls come from the whole dose curve; as a rule, active = well fitted curve in the direction sought with a large enough effect; inconclusive = small, poorly fitted or top-dose-only effect, or another doubt; inactive = no such curve, though single readings can be large; an effect the other way counts as inactive or inconclusive.

SMILES	HCV inhibitor	Pf growth 48h	SARS PLP yeast	Sm TGR block	Pf growth 96h	HCMV inh
COc1ccc2cc(CCNS(=O)(=O)c3ccc(C)cc3)c(=O)[nH]c2c1	x	x	x	n	x	n
COc1ccc(NC(=O)c2ccc(Cl)c(S(=O)(=O)N3CC(C)OC(C)C3)c2)cn1 (centres undefined)	3.2µM	8.3µM	n	n	10µM	-90
CCCC(=O)Nc1c(C(=O)N2CCN(c3ccccc3)CC2)oc2ccccc12	x	x	x	n	x	n
COc1cc(C(=O)OCC(=O)N2CCCCC2C)ccc1OCc1c(C)noc1C (centres undefined)	n	9.3µM	n	n	u	n
CCc1c(C#N)c(N)nc(SCC(=O)OCc2ccccc2)c1C#N	n	9.3µM	n	n	u	n
Cc1cc([N+](=O)[O-])ccc1-c1ccc(/C=N/NC(=O)Cc2ccccc2)o1	n	n	n	n	n	n
CCNc1ccccc(C(=O)/C=C/c2ccc3c(c2)OCO3)c1=O	n	x	n	2.51µM	u	n
CN(C(=O)CN1C(=O)NC(c2ccccc2)(c2ccccc2)C1=O)C1CCS(=O)(=O)C1 (centres undefined)	n	n	n	n	n	n
NS(=O)(=O)c1ccc(NC(=O)/C=C/c2cccc(Cl)c2)cc1	11.2µM	n	n	x	n	n
Cc1ccc(S(=O)(=O)c2nc(-c3ccccc3Cl)oc2N(C)C)cc1	20µM	n	n	n	u	x
COc1ccccc1Nc1nc(N)nc(CN2CCCCCC2)n1	n	u	n	31.6µM	x	n
COc1ccc(N(C(C)=O)C2C=CS(=O)(=O)C2)c(OC)c1 (centres undefined)	n	n	n	n	10µM	n
Cc1ccc(/C=C/C(=O)Nc2ccncc2)o1	n	n	n	8.91µM	n	n
O=C(O)c1cccc(Nc2ccc3nonc3c2[N+](=O)[O-])c1	n	n	n	u	n	n
O=Cc1c(Cl)nc2ccccn2c1=O	10µM	n	n	u	n	n
CCOC(=O)C(NC(=O)c1ccccc1)=C1C=C(C)OC(C)=C1	n	n	n	u	n	n
Fc1ccc(NC(=S)Nc2cc(-c3ccccc3)[nH]n2)cc1Cl	u	10µM	n	u	n	n
COc1ccc(NC(=S)N(CCC(C)C)C2CCN(C(C)C)CC2)cc1	u	n	n	n	n	n
COc1ccc(NC(=S)N2CCN(S(=O)(=O)c3ccc(OC)cc3)CC2)cc1	n	u	n	n	n	n
c1ccc(CCCCN2CCN=C2Nc2ccccc2)cc1	n	u	n	n	u	n
Cc1ccc(S(=O)(=O)N2CC(C)N(C(=O)N3CCOCC3)C2C)cc1 (centres undefined)	n	n	n	n	n	n
Cc1cc(=O)oc2cc(OCC(=O)c3ccccc3)ccc12	n	n	n	n	6.6µM	n
CN(CCOc1ccc(Cl)cc1)CC(O)c1ccccc1 (centres undefined)	u	9.3µM	n	n	u	n
Cc1[nH]ccc2c1[nH]c1cc(=O)ccc12	n	13µM	n	n	10µM	u
Cc1cccc(N(C)S(=O)(=O)c2csc(C(N)=O)c2)c1	n	n	n	n	0.66µM	n
SMILES	HCV inhibitor	Pf growth 48h	SARS PLP yeast	Sm TGR block	Pf growth 96h	HCMV inh
CC(C)(C)C(=O)Nc1ccc(NC(=O)c2ccco2)nc1	n	n	n	n	n	-96
CCCOc1ccc(/C=N/n2nnnc2N)cc1OC	n	n	n	n	n	n
Cc1ccccc1-n1c(SCC(=O)Nc2ccc3c(c2)OCO3)nnc1-c1ccccn1	22µM	u	n	n	n	n
CCNc1nc(N)nc(Oc2ccc(C(=O)OC)cc2)n1	u	n	n	n	0.262µM	n
CC1CN(S(=O)(=O)c2cc(C(=O)NCc3ccncc3)ccc2Cl)CC(C)O1 (centres undefined)	n	u	n	n	u	n
CN=Cc1c(NC)nc2c(C)cccn2c1=O	n	n	n	n	u	n
COC(=O)C1=C(C)N(Cc2ccccc2)C(=NCC(C)C)N[C@H]1c1ccccc1	n	u	n	n	8.3µM	x
CCOC(=O)N1CCN(C2CC(=O)N(c3ccc(Cl)c(Cl)c3)C2=O)CC1 (centres undefined)	n	n	n	20µM	n	n
CC1=CC(C)(C)N(C(=O)CN2C(=O)c3ccccc3C2=O)c2ccccc21	n	u	n	n	u	n
CCOc1ccc(NC(=O)c2oc(=O)c3ccccc3c2-c2ccc(C)cc2)cc1	x	x	x	n	x	n
CCOC(=O)[C@]12CCCC=C1N(Cc1ccco1)C(=O)[C@H](CC(=O)NCCc1ccccc1OC)C2	x	x	x	x	x	n
O=C(NC1(Cc2ccccc2)CCN(CCCc2ccccc2)C1=O)c1ccccc1 (centres undefined)	u	u	n	n	n	-98
CSCCC(c1nc2ccccc2[nH]1)n1c(-c2ccc3ncccc3c2)nc2ccccc21 (centres undefined)	x	x	x	x	x	n
CCOC(=O)C1(CCc2ccccc2)CCN(C(=O)CN2CCOC2=O)CC1	n	n	n	n	1.65µM	n
CC(C)(C)NC[C@H](O)COc1cccc2c1CCCC2=O	n	n	x	n	n	n
COc1ccc(/C=C2\Oc3cc(OCC(=O)N4CCC[C@H]4CO)ccc3C2=O)c(OC)c1	n	u	n	n	u	x
CCCCN(C(=O)c1cccc2c(=O)c(C)c(-c3ccccc3)oc12)c1ccccc1	u	u	n	n	4.1µM	-63
O=S(=O)(c1ccc(Nc2ccc(-c3ccc4c(c3)OCCO4)nn2)cc1)N1CCCC1	u	x	n	n	u	n
COc1cccc(N2C(=O)CC(N3CCN(C(=O)c4ccco4)CC3)C2=O)c1 (centres undefined)	n	n	n	u	x	n
COC(=O)C(N)(c1ccccc1)C(Nc1cccc(OC)c1)c1ccccc1 (centres undefined)	x	x	x	x	x	n
S=C1NCCNC(=S)NCCOCCOCCN1	n	n	n	n	n	n
COc1ccccc1N(CC(=O)NC1CCCC1)C(=O)CNC(=O)c1cccs1	n	u	n	n	n	n
CCN(Cc1ccccc1)C(c1ccccn1)c1nnnn1C(C)(C)CC (centres undefined)	n	u	n	n	n	n
CCOC(=O)C1=C[C@@H](C2CCCCC2)N(S(=O)(=O)c2ccc([N+](=O)[O-])cc2)[C@H]1c1ccccc1	x	x	x	x	x	-77
CC(=O)c1ccc(NC(=S)N2CCN(S(=O)(=O)c3ccc(F)cc3)CC2)cc1	n	n	n	n	n	n
O=C(OCCCN=C1NS(=O)(=O)c2ccccc21)c1ccc([N+](=O)[O-])cc1	n	n	n	n	n	n
Cc1oc2ncn(CC(C)C)c(=O)c2c1C(=O)N(CCN(C)C)Cc1ccccc1	x	x	x	n	x	n
CC1CCN(C(=O)CSc2c3c(nc4cc(Cl)ccc24)CCCC3)CC1	x	x	x	n	x	n
CCCCC(=O)Nc1ccc(C(=O)OCc2cc(=O)n3ccsc3n2)cc1	x	x	x	n	x	n
